From PubChem BioAssay (NCI)
The panel holds about 83,000 compounds, 20% with a hit somewhere; the sample as a whole holds those more often.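 Growth was measured after 48 h exposure to one concentration of compound in 96-well plates. Values under 10 count as active.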 A number with no mark means an inactive call. Activity calls are given as the source filed them.

tested on: SK-OV-3 ovarian; assay: NCI-60 one-dose screen, 48 h (100 = growth as untreated, 0 = no growth, -100 = all killed); settings: 10 µM unless noted
Procedure: Growth inhibition of the SK-OV-3 human tumor cell line is measured as a screen for anti-cancer activity. Cells are grown in 96 well plates and exposed to the test compound for 48 hours. Compounds are tested at a single concentration, which is 10^-5 M for most compounds. The reported endpoint is percent growth (GI% or GIPRCNT), where numbers from 0 - 100% represent growth inhibition, and numbers from -100% - 0 represent cell death. For example, a value of 40 represents 60% growth inhibition. A value of 0 means no net growth occurred over the course of the experiment. A value of -40 indicates 40% of cells at the beginning of the experiment died by the end of the experiment. A value of -100 means all cells are dead at the end of the experiment.
NCI-60 Human Tumor Cell Lines Screen was performed using the standard one-dose NCI protocol, which is described in more detail at https://dtp.cancer.gov/discovery_development/nci-60/default.htm.
Compounds with GIPRCNT values below 10 were considered active. Activity score was based on GIPRCNT using the following formula: […]
Score is 0 for GIPRCNT values of 100 or above, 50 for GIPRCNT values of 0, and 100 for GIPRCNT values of -100.

First: CCCCN(CCC)CCCCCCCCCCN1CCCc2ccccc21
Second: CCCCN(CCCC)CCCNc1c2c(nc3ccc(Cl)cc13)CCCC2
The growth of the first is lower: 81.4% for the first, 105% for the second.

Going from CCCCCCCCCC[N+](C)(C)C to CC(C)(C)C(=O)CCCCCCCC/C=C/CCCC(O)c1ccco1 (stereo not given), the growth rises from 56.2% to 116%.

Compared with O=C(/C=C\c1ccc(NCc2ccc(C(=O)O)cc2)cc1)CCl, O=C(/C=C/c1ccc(Cl)cc1)c1ccc(Cl)cc1 is lower in growth: 106% for the first, 104% for the second.

First: O=C(N/N=C/c1cc(Cl)ccc1O)C(=O)N/N=C/c1cc(Cl)ccc1O
Second: COC(=O)c1cc(Nc2ccc(O)c3c2C(=O)c2c([N+](=O)[O-])ccc(O)c2C3=O)cc(C(=O)OC)c1
The growth of the first is lower: 64.1% for the first, 82.3% for the second.

First: CCC(C)(CC)c1ccc(O)c(C)c1
Second: COc1cc(NC(C)CCCN)c2nc(C)ccc2c1OC (stereo not given)
The growth of the first is lower: 93.4% for the first, 107% for the second.

Going from C/C=C/C/C=C/[C@H](C)C[C@H](O)[C@@H]1C[C@@H]2O[C@H]2/C=C/[C@H](O)[C@@H](O)/C=C/C[C@H](C)CC(=O)O1 to C/C=C(/C)C(=O)OC1C=C(CO)C(=O)C(OC(=O)C2(C)OC2C)C1C(C)C (stereo not given), the growth falls from 102% to 44.3%.

Compared with COc1cccc(CNC(=O)c2cccc(C3CC(=O)c4c(cc(OC)c(OC)c4OC)O3)c2)c1 (stereo not given), CCCC(=O)NNc1[nH]c(-c2cc(OC)c(OC)c(OC)c2)cc1C(=O)OCC is higher in growth: 81.7% for the first, 110% for the second.

First: O=C1OC(c2ccc(-c3ccccc3)cc2)=C/C1=C/c1c2ccccc2cc2ccccc12
Second: CC(=O)/C(=C\c1c(-c2ccccc2)[nH]c2ccccc12)S(=O)(=O)c1ccccc1
The growth of the first is higher: 96% for the first, 19.3% for the second.

First: O=C1C(Cl)=C(Nc2ccc(Nc3ccccc3)c(NC3=C(Cl)C(=O)c4ccccc4C3=O)c2)C(=O)c2ccccc21
Second: c1cc[c]([Bi]([c]2ccccc2)[c]2ccccc2)cc1
The growth of the first is lower: 80.5% for the first, 111% for the second.

Compared with Cn1c2ccccc2c2ccccc21, COc1ccc2sc(-n3nc4nc5n(c(=O)c4c3N)-c3ccccc3Sc3ccccc3-5)nc2c1 is lower in growth: 102% for the first, 91.8% for the second.

Going from COC1(OC)N=C(N)C2(C#N)C3(C(=O)Nc4ccccc43)C12C#N (stereo not given) to COc1cc(N)c2nccc(C)c2c1OC, the growth rises from 77.4% to 108%.

Going from CC(O)CN(CC(C)O)N(CC(C)O)CC(C)O (stereo not given) to C=C(C)C(C(=O)OCC)(C(=O)OCC)C(C)C, the growth falls from 109% to 107%.

First: COc1ccc(CN2C(=O)/C(=C\C(=O)c3ccc(OCCN4CCCCC4)cc3)c3ccccc32)cc1
Second: CCCCCCNC(=O)Oc1ccc(/C(=C(/C)Cc2ccc(OC)cc2)c2ccc(OCCN(C)C)cc2)cc1
The growth of the first is higher: 107% for the first, 83.4% for the second.

First: CN(C)CCOC(=O)C(C)(C)C
Second: COC1=CC(c2ccc[nH]2)=N/C1=C\c1[nH]c(C)c(C(=O)CCCCC(=O)NC(C)(C)C)c1C
The growth of the first is higher: 112% for the first, 102% for the second.

Compared with COc1cc(/C=C/C(=O)/C=C(/C=C/c2ccc(OC(C)=O)c(OC)c2)OB(F)F)ccc1OC(C)=O, COc1cc2ncnc(-n3ncc4cc(NC(=O)Nc5ccc(Cl)c(C)c5)ccc43)c2cc1OC is higher in growth: 94.8% for the first, 119% for the second.

First: O=C(NC1CCN(Cc2ccccc2)CC1)c1cc(-c2cccnc2)nc2ccc(Cl)cc12
Second: COc1ccc2c(N)ncc(C#Cc3cc(C(=O)Nc4ccc(CN5CCN(C)CC5)c(C(F)(F)F)c4)cnc3C)c2c1
The growth of the first is higher: 102% for the first, 24.5% for the second.

Compared with N#Cc1ccc(OCc2nc(N)nc(N)c2-c2ccc(Cl)c(Cl)c2)cc1, COc1ccc2c(c1)/C(=C1/S/C(=N/c3nnc(C)s3)NC1=O)C(=O)N2Cc1ccc(Br)cc1 is higher in growth: 38.5% for the first, 52.1% for the second.

Compared with CC1=NN(c2cccc(Cl)c2)C(=O)/C1=C\c1cn(-c2nc(N3CCOCC3)nc(N3CCOCC3)n2)c2ccccc12, C[C@H]1C[C@@H](n2cnc3c(N)nccc32)[C@H](O)[C@@H]1O is higher in growth: 109% for the first, 117% for the second.

Work on COC1NC(Cl)=C(C#N)C(C#N)(C#N)C1(C)C (stereo not given) yielded a growth of 113%.

Cc1ccc(C(=O)Nc2ccc(CN3CCN(C)CC3)c(C(F)(F)F)c2)cc1C#Cc1cnc(N)c2ccc(F)cc12 was tested, and the growth was 1.66% (active).
COC(=O)[C@H](Cc1cn(C)cn1)NC(=O)[C@H](CC(=O)OCc1ccccc1)NC(=O)Nc1cc(C(F)(F)F)cc(C(F)(F)F)c1 was tested, and the growth was -100% [100 µM] (active).
COc1ccccc1CNCCCN1C(=O)c2ccc3c4c(ccc(c24)C1=O)C(=O)N(CCCNCc1ccccc1OC)C3=O was tested, and the growth was 0% (active).
